Measured values reported in PubChem BioAssay (EPA / NIEHS).
Active and inactive are the calls of the source. The calls were made as follows: active = hit-call score of the fitted dose curve at least 0.9, where 1 is the maximum; inactive = score below 0.9.

Experiments:
[1] = APR_HepG2_P-H2AX_72hr: Apredica 72-hour HepG2 Assay for H2AX Phosphorylation (AID 2282916); conditions: imaging, actives raise or lower the signal;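 also: phospho-histone H2A.x immunostain intensity per cell marking DNA damage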
How it was run: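 Following 72 hr treatment with 0.39–200 uM compound, HepG2 cells were formaldehyde-fixed, permeabilized and stained for phospho-H2A.x; signal was measured by high-content imaging and fitted bidirectionally against DMSO controls.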

[2] = APR_HepG2_MitoMembPot_72hr: Apredica 72-hour HepG2 Assay for Mitochondrial Membrane Potential (AID 2282917); conditions: imaging, actives raise or lower the signal
How it was run: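 HepG2 cells exposed 72 h to compounds at 0.39–200 uM (0.5% v/v DMSO, duplicates); MitoTracker Red CMXRos 250 nM loaded 30 min before 3.7% formaldehyde fixation, imaged by HCS fluorescence. Bidirectional fit versus DMSO.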

[3] = APR_HepG2_MitoticArrest_72hr: Apredica 72-hour HepG2 Assay for Mitotic Arrest (AID 2282918); conditions: high-content imaging, actives raise or lower the signal
How it was run: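 HepG2 cells were exposed for 72 hr to compound at 0.39–200 uM (10 concentrations, duplicate) in 0.5% v/v DMSO, fixed in 3.7% formaldehyde, immunostained for phospho-histone H3 with Hoechst 33342 and imaged by high-content fluorescence; bidirectional fits versus DMSO.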

[4] = APR_HepG2_MicrotubuleCSK_72hr: Apredica 72-hour HepG2 Assay for Microtubule CSK Stabilty (AID 2282919); conditions: HepG2 microtubule cytoskeleton, high-content imaging, actives raise or lower the signal
How it was run: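 HepG2 human liver cells were dosed for 72 h at ten concentrations from 0.39 to 200 uM in duplicate (0.5% v/v DMSO final). Fixed, permeabilized cells were immunostained for alpha-tubulin (Cy5) with a Hoechst counterstain and imaged at 20x.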

[5] = APR_HepG2_StressKinase_72hr: Apredica 72-hour HepG2 Assay for Stress Kinase (AID 2282921); conditions: HepG2 stress kinase (phospho-c-Jun) imaging, actives raise or lower the signal
How it was run: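 Fluorescence intensity of Cy3-tagged anti-phospho-c-Jun antibody, quantified per cell from Hoechst-defined nuclei across six images per well, served as the read-out following 72 h exposure (0.39–200 uM, 0.5% v/v DMSO).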

[6] = APR_HepG2_StressKinase_24hr: Apredica 24-hour HepG2 Assay for Stress Kinase (AID 2282922); conditions: HepG2 stress kinase (phospho-c-Jun) imaging, actives raise or lower the signal
How it was run: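 HepG2 cells exposed 24 hr to compound at 0.39–200 uM (10 concentrations, duplicate), 0.5% v/v DMSO final. Fixed in 3.7% formaldehyde, permeabilized with Triton X-100, immunolabeled for phospho-c-Jun with Hoechst 33342; HCS fluorescence imaging, bidirectional fit versus DMSO.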

[7] = APR_HepG2_p53Act_72hr: Apredica 72-hour HepG2 Assay for p53 Activation (AID 2282923); conditions: high-content imaging, actives raise or lower the signal;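 also: average cellular p53 protein immunofluorescence intensity in HepG2 cells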
How it was run: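 HepG2 monolayers receive test compounds in duplicate at ten concentrations (0.39 through 200 uM) for 72 hr. They are then formaldehyde-fixed, antibody-labelled for p53, Hoechst-stained and imaged, with activity fitted bidirectionally versus DMSO.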

[8] = APR_HepG2_MitoMass_72hr: Apredica 72-hour HepG2 Assay for Mitochondrial Mass (AID 2282924); conditions: high-content imaging, actives raise or lower the signal;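 also: MitoTracker Red CMXRos stain intensity per cell imaged as mitochondrial mass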
How it was run: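 HepG2 cells were exposed for 72 hr to compounds at 0.39–200 uM (ten concentrations, duplicate, 0.5% v/v DMSO final). Live cells were stained with 250 nM MitoTracker Red CMXRos for 30 min, then fixed in 3.7% formaldehyde and imaged by HCS fluorescence.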

[9] = APR_HepG2_NuclearSize_72hr: Apredica 72-hour HepG2 Assay for Nuclear Size (AID 2282925); conditions: high-content imaging, actives raise or lower the signal
How it was run: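 HepG2 cells were exposed to compounds at ten concentrations from 0.39 to 200 uM (duplicate, 0.5% DMSO final) for 72 hr. After fixation in 3.7% formaldehyde, nuclei were stained with Hoechst 33342 (2 ug/mL) and imaged at 20x.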

[10] = APR_HepG2_P-H2AX_24hr: Apredica 24-hour HepG2 Assay for H2AX Phosphorylation (AID 2282920); conditions: high-content imaging, actives raise or lower the signal
How it was run: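 HepG2 human liver cells were exposed for 24 hr to compounds at 0.39–200 uM in duplicate, with 0.5% v/v DMSO final. Fixed cells were immunostained for phospho-histone H2A.x plus Hoechst 33342, imaged by HCS fluorescence, and fitted bidirectionally against DMSO.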

Measured: AC50

C[C@]12CC[C@@H]3c4ccc(O)cc4CC[C@H]3[C@@H]1CC[C@H]2O
inactive: [1] | [2] | [3] | [4] | [5] | [6] | [7] | [8] | [9]

CCCC(=O)OCCC(C)C
inactive: [1] | [2] | [3] | [4] | [10] | [5] | [6] | [7] | [8] | [9]

Cc1ncc(CO)c(CO)c1O
inactive: [1] | [2] | [3] | [4] | [5] | [6] | [7] | [8] | [9]

CN1C(=O)N(c2ccccc2Br)Cc2cnc(Nc3ccc4c(c3)OCC(CO)O4)nc21 (configuration not stated)
inactive: [2] | [4] | [5] | [6] | [9]
active: [1] 3.96 µM | [3] 2.57 µM | [7] 4.04 µM | [8] 19.8 µM

CN(C)c1ccc(C(=C2C=CC(=[N+](C)C)C=C2)c2ccc(N(C)C)cc2)cc1
inactive: [9]
active: [1] 4.24 µM | [2] 0.384 µM | [3] 4.11 µM | [4] 12.4 µM | [5] 40 µM | [6] 6.59 µM | [7] 19.9 µM | [8] 0.0403 µM

CCCCCCCC[Si](OCC)(OCC)OCC
inactive: [2] | [4] | [6] | [9]
active: [1] 19.8 µM | [3] 115 µM | [5] 100 µM | [7] 19.8 µM | [8] 41.2 µM

c1ccc2n[nH]nc2c1
inactive: [1] | [2] | [3] | [4] | [10] | [5] | [6] | [7] | [8] | [9]

Cc1occc1C(=O)Nc1ccc(C(=O)N2CCC(F)(F)/C(=C\C(=O)N3CCC(N4CCCCC4)CC3)c3ccccc32)cc1
active: [3] 20.7 µM | [7] 29 µM
inactive: [1] | [2] | [4] | [5] | [6] | [8] | [9]

Cc1cc(F)ccc1-c1cc(N2CC[C@@H](O)[C@H]2CO)ncc1N(C)C(=O)C(C)(C)c1cc(C(F)(F)F)cc(C(F)(F)F)c1
active: [1] 57.7 µM | [3] 74 µM | [10] 53.8 µM | [7] 65 µM
inactive: [2] | [4] | [5] | [6] | [8] | [9]

OCCO
inactive: [1] | [2] | [3] | [4] | [5] | [6] | [7] | [8] | [9]

O=C(OCCCCCCOC(=O)c1ccccc1)c1ccccc1
inactive: [1] | [2] | [3] | [4] | [5] | [6] | [7] | [8] | [9]

CC1=CC(=O)/C(=C(/C)O)C(=O)O1
inactive: [1] | [2] | [3] | [4] | [10] | [5] | [6] | [7] | [8] | [9]

OC12N=C(c3ccccc3)SC1Cc1cc(Cl)ccc12 (configuration not stated)
inactive: [4] | [5] | [6] | [7] | [8] | [9]
active: [1] 52.1 µM | [2] 0.548 µM | [3] 46.8 µM

CCN(CC)C(=O)c1cc(S(=O)(=O)Cc2ccccc2)c(N2CCC(c3ccccc3)CC2)cc1N(CC)CCN(C)C
active: [1] 0.876 µM | [2] 1.88 µM | [3] 1.12 µM | [4] 7.7 µM | [10] 1.93 µM
inactive: [5] | [6] | [7] | [8] | [9]

CCOC(=O)O[C@H](C)OC(=O)c1ccc2c(c1)cc(C(=O)NC1CCN(C(C)C)CC1)n2Cc1cc(-c2ccc(Cl)s2)on1
active: [4] 94.5 µM | [10] 94.5 µM
inactive: [1] | [2] | [3] | [5] | [6] | [7] | [8] | [9]

O=c1c(-c2ccc(O)cc2)coc2cc(O)cc(O)c12
inactive: [1] | [3] | [4] | [10] | [5] | [6] | [8] | [9]
active: [2] 57 µM | [7] 72.9 µM

Cc1ccc2oc(CN(Cc3ccccc3)C(=O)Nc3c(F)cc(F)cc3F)c(-c3ccc(Cl)cc3)c2c1
inactive: [1] | [2] | [3] | [4] | [5] | [6] | [7] | [8] | [9]

CC(C)(O)c1ccc(CNC(=O)c2cccnc2Oc2ccc3nonc3c2)cc1
inactive: [1] | [2] | [3] | [4] | [10] | [5] | [6] | [7] | [8] | [9]

CN1C(=O)CC[C@H]1c1cccnc1
inactive: [1] | [2] | [3] | [4] | [5] | [6] | [7] | [8] | [9]

O=C(O)c1ccccc1-n1cc(C(=O)O)c(=O)c2cc(Nc3c(F)cc(F)cc3Cl)c(Cl)cc21
inactive: [1] | [2] | [3] | [4] | [5] | [6] | [7] | [8] | [9]

CCCCOC(=O)c1ccc(O)cc1
inactive: [1] | [2] | [3] | [4] | [10] | [5] | [6] | [7] | [8] | [9]

COc1cc(C(=O)NC2CCN(C)CC2)ccc1Nc1ncc2c(n1)N(C1CCCC1)CC(F)(F)C(=O)N2C
inactive: [1] | [2] | [3] | [4] | [5] | [6] | [7] | [8] | [9]

O=C1c2ccccc2C(=O)N1CCc1noc(-c2ccc(CN3CCCCCC3)s2)n1
inactive: [1] | [2] | [3] | [4] | [10] | [5] | [6] | [7] | [8] | [9]

CC[C@H](NC(=O)c1cc(F)ccc1NS(=O)(=O)c1cccc2cccnc12)c1ccccc1
inactive: [1] | [2] | [4] | [5] | [6] | [7] | [8] | [9]
active: [3] 92.5 µM

Cc1cn([C@H]2C[C@H](N=[N+]=[N-])[C@@H](CO)O2)c(=O)[nH]c1=O
inactive: [1] | [2] | [3] | [4] | [10] | [5] | [6] | [7] | [8] | [9]

Cc1cccc2ccccc12
inactive: [1] | [2] | [3] | [4] | [5] | [6] | [7] | [8] | [9]

Cc1c2ccccc2c(C)c2c1ccc1ccccc12
active: [1] 21.5 µM | [3] 35.8 µM | [4] 74 µM | [5] 6.17 µM | [7] 0.355 µM | [9] 54.7 µM
inactive: [2] | [6] | [8]

COc1ccc2cc(S(=O)(=O)N[C@H](CC(=O)N[C@H](Cc3ccc(CN4[C@H](C)CCC[C@@H]4C)cc3)C(=O)N(C)C(C)C)c3ccc4c(c3)OCO4)ccc2c1
active: [1] 13.7 µM | [3] 11.1 µM | [5] 13.6 µM | [7] 10.7 µM | [8] 45 µM
inactive: [2] | [4] | [6] | [9]

CC(C)(c1cc(Br)c(O)c(Br)c1)c1cc(Br)c(O)c(Br)c1
active: [1] 63.3 µM | [3] 69 µM | [10] 70.7 µM | [7] 47.8 µM | [8] 51.4 µM | [9] 77.7 µM
inactive: [2] | [4] | [5] | [6]

NCc1cccc(C2CCN(C(=O)c3ccc(C#Cc4ccccc4F)o3)CC2)c1
active: [1] 17.7 µM | [2] 98.3 µM | [3] 17.2 µM | [5] 14.3 µM | [7] 11.4 µM | [9] 107 µM
inactive: [4] | [6] | [8]

CCCCCCCCCC(=O)O
inactive: [1] | [2] | [4] | [10] | [5] | [6] | [7] | [8] | [9]

Oc1ccc2ccccc2c1
inactive: [1] | [2] | [3] | [4] | [5] | [6] | [7] | [8] | [9]

CCCCCCCCCCCO
active: [3] 105 µM | [10] 100 µM
inactive: [1] | [2] | [4] | [5] | [6] | [7] | [8] | [9]

O=c1[nH]sc2ccccc12
inactive: [4] | [6] | [9]
active: [1] 46.1 µM | [2] 107 µM | [10] 5.7 µM | [5] 50.4 µM | [7] 48.5 µM | [8] 13.6 µM

Clc1ccccc1C(c1ccccc1)(c1ccccc1)n1ccnc1
active: [1] 25.8 µM | [3] 24.8 µM | [5] 29.3 µM | [6] 62 µM | [7] 29.8 µM | [9] 55.5 µM
inactive: [2] | [4] | [8]

CCN(Cc1cccc(S(=O)(=O)O)c1)c1ccc(C(=C2C=CC(=[N+](CC)Cc3cccc(S(=O)(=O)O)c3)C=C2)c2ccccc2S(=O)(=O)[O-])cc1
inactive: [1] | [2] | [3] | [4] | [5] | [6] | [7] | [8] | [9]
